High-throughput results as filed in PubChem.
Rows were chosen to be rich in hits. Some 5.5% of all compounds tested hit in one or more screens of this group.
FBPA coupling cs: qHTS Assay for Inhibitors of Fructose-1,6-bisphosphate Aldolase from Giardia Lamblia: Coupling assay counterscreen. 290,000 tested, 0.67% active. activity change, negative = inhibition, % at 58.2 µM, hits read low. AID 2472, 2010. coupling enzyme system counterscreen, AmpLite Red fluorescence; in the data active means activity change below about -30%
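Counterscreen of the coupled detection system alone, without aldolase: glyceraldehyde-3-phosphate coupling enzymes plus AmpLite Red readout. Compounds at 57.5 uM final, 10 min RT preincubation, 20 min RT reaction, fluorescence 525/598 nm.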
ELG1 repair inh: qHTS screen for small molecules that inhibit ELG1-dependent DNA repair in human embryonic kidney (HEK293T) cells expressing luciferase-tagged ELG1; 330,000 tested, 2.3% active; HEK293T ELG1-luciferase reporter, luminescence, 16 h; DNA damage induced by 5-fluorouridine; AID 504467, 2011; Potency, µM (highest dose often 46.1 µM), for the others: at the highest dose activity change, negative = inhibition, most hits filed as inhibitors; further: potency means the concentration at half of the fitted maximal effect; nearly all actives have a fitted effect of over 55% in size
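Luminescence from the luciferase reporter, measured 30 min after ONE-Glo reagent at room temperature, was the read-out. Beforehand, 2,000 cells per well were exposed for 16 hr at 37 °C to 5-fluorouridine together with compound or vehicle.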
Sfp inh: qHTS Assay for Inhibitors of Bacillus subtilis Sfp phosphopantetheinyl transferase (PPTase) | Biochemical Sfp PPTase activity, qHTS | Potency, µM, without a hit: largest response in the series, negative = inhibition, hits mostly inhibitors | 4'-phosphopantetheinyl transferase ffp (Bacillus subtilis), Q9F4F7 | 310,000 tested, 3.5% active;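 further: the enzyme is Sfp with the accession as filed and its product quenches rhodamine fluorescence; potency means the concentration at half of the fitted maximal effect; 0% = enzyme reaction without inhibitor and -100% = no enzyme wells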
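Compounds were incubated with enzyme (final 15 nM) for 15 min at room temperature before substrate addition started the reaction. Fluorescence at 525 nm excitation, 598 nm emission was recorded immediately and after 30 minutes.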
Giardia kill: Small Molecules that selectively kill Giardia lamblia: qHTS; Giardia lamblia trophozoite viability; activity change, % at 7.66 µM, hits read low; 340,000 tested, 0.15% active; AID 540267, 2011; in the data active means activity change below about -80%; inconclusive means between about -30% and that limit;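 further: parasites exposed to compound for two days anaerobically before the ATP read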
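Trophozoite viability was measured as ATP-dependent luminescence, read 15-30 min after reagent addition. Before that, parasites at 100 cells/well were exposed to compounds for 48 h, anaerobically, at 37 deg C.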
Numbers without * were called inactive; ? = inconclusive; . = not tested or not shown; ! = not confirmed by another sample. Unless noted, the call rests on the fitted dose curve; in most records, active means well fitted curve in the direction sought with a large enough effect; inconclusive means small, poorly fitted or top-dose-only effect, or another doubt; inactive means no such curve, though single readings can be large; an effect the other way counts as inactive or inconclusive. Unless noted, on the % scale 0 is the no-effect control and ±100 the full control effect.

SMILES | FBPA coupling cs | ELG1 repair inh | Sfp inh | Giardia kill
CN(C(=S)NC(=O)c1ccc(Cl)cc1)C1CCCCC1 | 1 | ? | 50µM* | 0
CCCCS(=O)(=O)Nc1ccc2cn[nH]c2c1 | -36* | -2% | 17% | 9
Cc1ccccc1-c1cc(C(=O)Nc2sc(C)c(C)c2C(N)=O)c2ccccc2n1 | 1 | ? | 50µM* | 24
CC(C)CCC(CCN1CCCC1)c1ccc2c(c1)OCO2 (configuration not stated) | 0 | 18% | -21% | -7
c1ccc(CNc2nc(N3CCN(Cc4ccccc4)CC3)nc3ccccc23)cc1 | -1 | ? | 56µM* | 0
COc1ccc(CNC(=O)CN(C(=O)c2csnn2)c2cccc3ccccc23)cc1 | 5 | -1% | 17% | 6
COc1ccccc1N1C(=NC(=O)CCc2ccccc2)SC2CS(=O)(=O)CC21 (configuration not stated) | -1 | 12% | 4% | -29
O=C(NN=Cc1cc(Br)c(O)c(Br)c1)c1ccccc1NS(=O)(=O)c1cccs1 | . | 6% | . | -8
CCCCOc1ccc(CNC(=S)N/N=C/c2ccc(OC)c(OC)c2)cc1 | 2 | 8.2µM* | 14% | 11
CCCCn1c(N)c(N(Cc2ccccc2OC)C(=O)c2ccc(N3CCCC3=O)cc2)c(=O)[nH]c1=O | . | 18% | . | 1
O=C(Oc1cccc(C(=S)N2CCCCC2)c1)c1ccccc1 | -2 | -23% | -22% | -7
CCOc1ccc(NC(=O)N(Cc2ccc(C)cc2)Cc2ccccn2)cc1 | 2 | -14% | 2% | 22
COc1ccc(CNC(=O)/C=C/c2cc([N+](=O)[O-])ccc2OC(F)F)cc1OC | 6 | 21µM* | 10% | -13
O=C(CCNC(=O)c1ccc(Br)cc1)Nc1ncccc1O | . | . | . | 6
O=[N+]([O-])c1ccc(NC2CCN(Cc3ccccc3)CC2)c([N+](=O)[O-])c1 | 2 | -4% | 13% | 19
COc1cc(CN2CCCCCC2)c([N+](=O)[O-])cc1OC | -7 | 3% | 63µM* | 0
c1ccc(OCC2CCNCC2)nc1 | 1 | ? | -5% | 0
Cn1c(SCC(=O)c2ccc3c(c2)Cc2ccccc2-3)nnc1-c1ccccc1 | . | 12% | 79µM* | -6
OC(COc1ccc2cc(Br)ccc2c1)CN1CCN(c2ccccn2)CC1 (configuration not stated) | 2 | 14% | -6% | 3
Nc1ccccc1C#CC(=O)c1ccccc1 | -1 | -1% | -3% | 14
Oc1[nH]c2ccccc2c1N=Nc1nc(Nc2ccccc2)nc(N2CCOCC2)n1 | 0 | 3.7µM* | 16µM* | -15
O=C1C=CC(=O)N1c1ccc(OC(F)F)cc1 | 3 | 21µM* | ? | -2
COc1ccc(OC2C(O)COC2/C=C/C#Cc2ccccc2)cc1 (configuration not stated) | 1 | . | 0% | .
O=C(Nc1ccc(S(=O)(=O)N2CCc3ccccc32)cc1)c1ccco1 | 1 | 21µM* | -13% | 1
O=[N+]([O-])c1c(Nc2ccccc2O)cc(Cl)c2nonc12 | -4 | 26µM* | -64% | 13
SMILES | FBPA coupling cs | ELG1 repair inh | Sfp inh | Giardia kill
CCOC(=O)C1=C(c2ccccc2)c2cc(OC)ccc2OC1C(=O)OCC (configuration not stated) | -1 | . | 2% | .
CC1CC(=O)N(CC(=O)Nc2ccc(Br)cc2)c2ccccc2S1(=O)=O (configuration not stated) | -1 | 6% | 9% | -5
Cc1cc(C)c(S(=O)(=O)/N=C2\C=CC(=O)C(Cl)=C2)c(C)c1 | -30 | 4% | 50µM* | -13
C=C1CCN(C(CC(C)C)C(=O)NCc2ccc(OC)cc2)S(=O)(=O)c2ccccc21 (configuration not stated) | 0 | . | -5% | -23
CCOc1ccc(-c2csc(/C(C#N)=C\c3ccc(O)c([N+](=O)[O-])c3)n2)cc1 | 0 | 13µM* | 79µM* | -25
CCOC(=O)C1CCN(C(=O)c2ccc(OCC(=O)Nc3ccc(OCC)cc3)c(OC)c2)CC1 | . | -17% | . | -6
CC(C)OC(=O)C(C)Nc1n[nH]c(=S)[nH]c1=O (configuration not stated) | 0 | 23% | 2% | 10
COc1ccc(C(=O)Nc2ccc(-c3n[nH]c(=S)o3)cc2)cc1OC | 5 | 7% | 16µM* | -16
COc1cccc(CN(C)CC(=O)Nc2sc3c(c2C#N)CCC3)c1OC | 1 | 12µM* | -28% | -5
CCOc1ccc(/C=C2/Sc3ccc(C(=O)NCC4CCCO4)cc3N(C)C2=O)cc1OC (configuration not stated) | -2 | 18µM* | ? | 27
CC1=C(n2nnc([N+](=O)[O-])n2)C(c2cccnc2)C(C#N)=C(N)O1 (configuration not stated) | -67* | -17% | 11% | -13
O=C(Oc1ccccc1)N1CCC2(CC1)CN(c1ccccc1)C2 | 2 | . | -8% | .
CCOc1ccc(S(=O)(=O)N2CCN(C(=O)CCC(=O)N3CCOCC3)CC2)cc1 | . | 16% | . | -19
Cc1cc(-c2ccccc2)nc(SCC(=O)c2cccc([N+](=O)[O-])c2)n1 | 1 | -27% | 17% | -12
Cc1ccc(S(=O)(=O)N2CCN(c3nc(-c4ncco4)nc4ccccc34)CC2)cc1 | . | . | . | -28
O=[N+]([O-])c1ccccc1/C=C/C=N/n1c(-c2ccccc2F)n[nH]c1=S | -5 | 0% | 28µM* | 1
C=CCN=c1scc(-c2ccco2)n1/N=C/c1ccc(O)c(O)c1O | -35* | ? | 7.1µM* | 6
COC(=O)c1sccc1NC(=S)N1CCCCC1 | 2 | 7% | -25% | -12
Cc1cc(C)c(C(=O)/C=C/c2ccco2)c(=O)[nH]1 | -17 | 0% | 8.9µM* | 2
Cn1nc(CC(=O)NC2CCCCCCCCCCC2)c2ccccc2c1=O | 0 | -3% | 4% | -6
Cc1cc(C)cc(NC(=O)c2ccc([N+](=O)[O-])o2)c1 | -5 | ? | 17% | -95*
COc1ccc(C(=O)N/C(=C/c2ccco2)C(=O)N2CCCCCC2)cc1 | -1 | 6% | 89µM* | -8
C=CCOC(=O)C1=C(C)NC(SCC(=O)N(CC)CC)=C(C#N)C1c1ccco1 (configuration not stated) | 2 | 8.2µM* | 3% | 7
COc1ccc(C(=O)NC(=S)Nc2cccc(NC(=O)c3ccco3)c2)cc1[N+](=O)[O-] | 1 | ? | 15% | 11
